An excerpt weighted towards active compounds, which were near 2.7% of everything screened.
A549 tox = A549 cytotoxicity, counter-screen for Nrf2 inhibitors | A549 ARE-Fluc cells, CellTiter-Fluor viability, 18-24 h | 0.16% of 390,000 active | Potency, µM (series often up to 46 µM), for the others: top-dose activity change, negative = cytotoxicity, actives largely listed as inhibitors; further: potency means the concentration at half of the fitted maximal effect; on the % scale 0 is the no-effect control and ±100 the full control effect
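A549 ARE-Fluc cells in 5% FBS OPTI-MEM, 5000 cells/well, rested 2 h then exposed to compounds in concentration-response for 18-24 h at 37 °C. Viability by CellTiter-Fluor fluorescence (Ex 405/Em 525) after 30 min; luciferase luminescence (BugLite, 15 min, RT) read afterwards.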
LDHA block = inhibitors of human lactate dehydrogenase A | activity change, % (values are at about 110 or 230 µM) | purified LDHA, NADH/diaphorase-resazurin fluorescence; stronger effect = lower value | P00338 | AID 1347041 | 0.15% of 480,000 active; in the data active means activity change below about -30%; inconclusive means mostly about -25% to -30%;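 further: plate controls were DMSO wells for no effect and wells without enzyme for full effect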
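Human LDH5 at 2 nM final in Tris HCl pH 7.4 with 0.06 mM NADH and 0.2 mM pyruvate, reacted 5 minutes at room temperature. Remaining NADH coupled via diaphorase/resazurin; resorufin fluorescence read at 0 and 20 minutes, normalized to enzyme-free and DMSO wells.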
Nrf2 ARE act = activators of Nrf2 (ARE) signaling; AREc32 ARE-luciferase reporter (MCF7-derived line), luminescence, 24 h; Potency, µM (doses to about 46.1 µM), for inactives: at the top dose activation, usual class: activators; 0.31% of 410,000 active; further: potency means the concentration at half of the fitted maximal effect; % of control where 0% means no effect; nearly all actives have a fitted effect of over 65% in size
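AREc32 cells carrying an ARE-driven firefly luciferase reporter were seeded at 1000 cells/well in OPTI-MEM with 5% FBS, then exposed to compound for 24 hr at 37 deg C. Luminescence was read with Steady-Glo after 30 min at RT.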
Nrf2 inh = Nrf2 pathway inhibition. A549 ARE-Fluc reporter, luciferase luminescence, 18-24 h. Potency, µM (titrated, usually from 46 µM), inactives show at the highest dose activity change, negative = inhibition, actives largely listed as inhibitors. 2.1% of 360,000 active. AID 504444; further: potency means the concentration at half of the fitted maximal effect; on the % scale 0 is the no-effect control and ±100 the full control effect; nearly all actives have a fitted effect of over 60% in size
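Quantitative HTS in A549 cells stably bearing an antioxidant response element-firefly luciferase construct. Inhibition of Nrf2-driven transcription was scored by luminescence after 18-24 h of compound exposure at 37 °C.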
ALOX12 inh = ALOX12 (human) lipoxygenase inhibition | Potency, µM (highest dose often 108 µM), for the others: at the highest dose activity change, negative = inhibition, hits mostly inhibitors | AID 1671190 | 1.1% of 580,000 active | purified 12hLO, xylenol orange hydroperoxide absorbance; further: potency means the concentration at half of the fitted maximal effect; on the % scale 0 is the no-effect control and ±100 the full control effect
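Purified human 12hLO (150 nM final) in 25 mM Hepes, 0.01% Triton X-100, pH 7.0 was preincubated 15 min at room temperature with compound. Then 40 uM arachidonic acid was added, 30 min. Hydroperoxide was read by Fe-XO absorbance ratio 573/405 nm.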
IDH1 R132H inh = inhibitors of human mutant IDH1 R132H | O75874 | IDH1-R132H enzyme, NADPH consumption, diaphorase/resazurin fluorescence | Potency, µM (highest dose often 76.6 µM), for the others: at the top dose activity change, negative = inhibition, hits mostly inhibitors | 0.093% of 390,000 active | AID 602179; further: potency means the concentration at half of the fitted maximal effect; on the % scale 0 is the no-effect control and ±100 the full control effect; nearly all actives have a fitted effect of over 65% in size
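IDH1-R132H (0.5 ug/mL dispensed) in pH 7.5 Tris buffer was preincubated 30 min with compound, then given a substrate mix of 0.016 mM NADPH and 2 mM alpha-KG for 80 min at room temperature; remaining NADPH was read by diaphorase/resazurin fluorescence.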
* hit, by the source's call; ? = inconclusive; / = no result shown; ! = a repeat was not active; [ ] = dose if it differs, or a comment. Unless noted, the call rests on the fitted dose curve; in most records, active means well fitted curve in the direction sought with a large enough effect; inconclusive means small, poorly fitted or top-dose-only effect, or another doubt; inactive means no such curve, though single readings can be large; an effect the other way counts as inactive or inconclusive.

SMILES	A549 tox	LDHA block	Nrf2 ARE act	Nrf2 inh	ALOX12 inh	IDH1 R132H inh
CC(C)c1ccc(Cn2ccc3c4c(N)nc(NC5CC5)nc4ccc32)cc1	/	/	/	/	21.7µM*!	/
O=C(CCN1C(=O)/C(=C/c2ccccc2)SC1=S)N1CCCCCC1	?	-7.8	?	20.6µM*	-11.2%	-1.5%
Cc1cccc(N2CCN(S(=O)(=O)c3ccc4[nH]c(=O)ccc4c3)CC2)c1C	-25.1%	-1.5	0.9%	18.4µM*	18.1%	-12.7%
O=S(=O)(c1ccccc1)c1cnc(-c2cccnc2)nc1-c1ccccc1	0.1%	-7.2	0.4%	10.0%	-3.8%	1.1%
C/C(=N/Nc1ccc(S(N)(=O)=O)cc1[N+](=O)[O-])c1ccccc1Br	/	-2.5	/	/	35.5µM*	/
O=C(NCCc1ccc(Cl)cc1)c1ccc2c(=O)[nH]c3c(C(=O)NCC4CCCO4)sc(=S)n3c2c1 (stereo not drawn)	/	/	/	/	50.1µM*	/
CC1(C)[C@H](Cc2cc(-c3ccc(F)cc3)on2)C[C@@H]1NCc1cccnc1	/	/	/	/	-1.5%[176 µM]	/
N#Cc1c(N)n(CCNC(=O)c2ccc(Cl)cc2)c2nc3ccccc3nc12	9.5%	9.8	-0.1%	9.2µM*	0.0%	-0.4%
COc1cc(/C=C(\C#N)C(=O)Nc2cccc3ncccc23)cc(OC)c1OC	1.8%	-2.9	3.9%	21.4%	?	9.4%
COc1ccccc1N1CCN(Cc2ccco2)CC1	-4.1%	-17.5	-0.2%	0.1%	?	3.4%
Cc1ccc(-c2csc3nc4ccc(C(=O)NCCO)cc4c(=O)n23)cc1	-0.7%	-1.2	0.1%	10.1%	-0.8%	-1.0%[38.3 µM]
CCn1c(-c2cc(-c3ccccc3OC)nc3ccccc23)n[nH]c1=S	0.3%	-2.9	-0.8%	-15.1%	?	6.8%
COc1ccccc1N1CCN(CC(=O)Nc2ccc(CN3CCCCC3)cc2)CC1	3.7%	-46.1*	-0.3%	-9.1%	?	1.8%
CC(NC(=O)c1cc(C2CC2)nc2ccccc12)C1CC1 (stereo not drawn)	/	-0.1	/	/	?	/
CCc1nnc2sc(-c3ccc(NC(=O)c4ccco4)cc3)nn12	-21.5%	0.0	4.2%	-24.5%	-10.2%	-2.6%
S=C(Nc1ccccc1Cl)NC1CC1	/	0.5	/	/	?	/
O=C(Nc1ccccc1)N1CCN(c2cccc(C(F)(F)F)c2)CC1	-16.2%	-1.6	-0.6%	23.1µM*	23.0%	1.3%
O=C(CCl)NCCN1C(=O)S/C(=C\c2cccnc2)C1=O	-6.1%	12.8	12.6µM*	-0.2%	?	0.4%
Cc1ccc2nc(Cl)c(C3CC(c4ccco4)=NN3S(C)(=O)=O)cc2c1 (stereo not drawn)	-8.8%	0.4	3.6%	4.6%	12.6µM*!	4.2%
CC(OC(=O)c1cc(=O)c2ccccc2o1)C(=O)Nc1ccc(C(F)(F)F)cc1 (stereo not drawn)	/	6.7	/	/	?	/
COc1ccc(NC(=O)c2cnn(-c3ccc(C)cc3)c2-n2cccc2)cc1OC	/	-0.4	/	/	0.3%	/
COc1ccc2c(c1)Cc1sc(NC(=O)c3cccc(Cl)c3)nc1-2	-11.6%	11.0	-0.3%	/	0.0%	-2.6%
Cc1c(C(C)C)c(=O)n(-c2ccc(S(=O)(=O)NC(C)C)cc2)n1C	-16.9%	-4.8	0.0%	18.4µM*	?	2.9%
CCOC(=O)c1ccc(N2C(=O)c3n[nH]c(C)c3C2c2ccc(OC)cc2OC)cc1 (stereo not drawn)	?	0.3	-1.9%	18.4µM*	0.0%	-16.5%
C=CCOC(=O)/C(C#N)=C\c1cc2ccccc2nc1N1CCOCC1	/	5.4	/	/	?	/
CCn1c2ccccc2c2cc(CN3CCN(Cc4ccccc4C)CC3)ccc21	-1.9%	-14.0	3.3%	18.5%	-31.2%	-10.6%
Cc1ccc(-c2csc(NC(=O)CCNC(=O)c3ccccc3Cl)n2)cc1	-5.6%	-2.2	7.2%	23.1µM*	-29.5%	1.9%
O=C(c1ccc(Cl)cc1)N1CC(CO)C2(CCNCC2)C1 (stereo not drawn)	/	/	/	/	39.8µM*	/
COc1ccc(CN2CCN(Cc3c[nH]c4ccccc34)CC2)c(OC)c1	/	-32.5*	5.1%	/	?	-4.2%
CSc1nccc(-c2ccc(C)c(C)c2)n1	/	-16.8	/	/	?	/
